Results on 48 sequences are retold here after PMC10726135, “HNF4α isoforms regulate the circadian balance between carbohydrate and lipid metabolism in the liver”.

The full ranking holds about 18,000 sequences; the median of “log2 normalized intensity” is about 0.36, and the highest 2% start at about 7.3. This excerpt belongs to a sample that is enriched for the highest values.

The target in this assay is T1, HNF4alpha8 (COS-7 nuclear extract) (Homo sapiens, UniProt P41235-5 1-452).
T1 sequence: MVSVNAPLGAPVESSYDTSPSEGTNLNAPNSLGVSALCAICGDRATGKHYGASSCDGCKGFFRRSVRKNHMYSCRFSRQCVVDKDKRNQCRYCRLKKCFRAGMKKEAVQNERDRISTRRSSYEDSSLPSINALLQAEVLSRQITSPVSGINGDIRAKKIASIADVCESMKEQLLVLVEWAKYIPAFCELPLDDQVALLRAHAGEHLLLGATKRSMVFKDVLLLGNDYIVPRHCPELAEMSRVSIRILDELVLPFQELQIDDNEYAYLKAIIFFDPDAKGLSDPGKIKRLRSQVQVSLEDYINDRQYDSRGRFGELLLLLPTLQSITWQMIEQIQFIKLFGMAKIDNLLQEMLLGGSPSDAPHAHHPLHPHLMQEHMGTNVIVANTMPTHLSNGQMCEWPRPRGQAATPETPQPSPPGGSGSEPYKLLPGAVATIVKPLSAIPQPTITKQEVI
In words: protein-binding microarray; COS-7 nuclear extract on double-stranded Agilent 4x180k PBM; binding buffer, salt, pH and temperature not given in the material; high values mean tight binding. The following applies: chain copies: 2; label: 3' end of strand 1 on the slide; dsDNA, one strand shown. In short, it runs like this: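 Nuclear extracts came from COS-7 cells transiently transfected by CaPO4 with a human HNF4α isoform expression vector. They were applied to a custom Agilent SurePrint G3 4x180k array of ~60-nt oligonucleotides, made double-stranded, with ~44,000 test sequences spotted in quadruplicate. Bound HNF4α was imaged at 2-µm resolution on an Agilent G2565CA scanner. Binding signal was taken as background-corrected, normalized gProcessedSignal from Agilent software.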
As for “CATCTTTGAAGAGCACAGGGTCAGCAGATCGCCTAGGGAGATTAGAGTATCGGTCGA”, the binding signal amounted to 1.59 log2 normalized intensity.
For the sequence “TGATAAGATTTATCTCTCCAAGGTACTGTGGCCTAGGGAGATTAGAGTATCGGTCGA”, the binding signal was 0.189 log2 normalized intensity.
Regarding “ATTATCTGCTTTTATGACCTTTGACTGCAGGCCTAGGGAGATTAGAGTATCGGTCGA”, the binding signal is 7.32 log2 normalized intensity.
With “ACAGCACTTAGGGTTCAAAGGTTGTTGAGCGCCTAGGGAGATTAGAGTATCGGTCGA” the figure was 6.67 log2 normalized intensity; with “AACCTTCATCTCTCTTTGTTGACATCTGCTGCCTAGGGAGATTAGAGTATCGGTCGA”, -0.0144 log2 normalized intensity; with “AGAAGTTGGACTTTGTACATTCCAAATACGGCCTAGGGAGATTAGAGTATCGGTCGA”, 7.64 log2 normalized intensity.
The same measure for “TCTGCTGTACATATTTGCCAAGTGATAAGGGCCTAGGGAGATTAGAGTATCGGTCGA”: 1.01 log2 normalized intensity; for “CTGCCCTTCTGACCTCCCAGGGATACTGTGGCCTAGGGAGATTAGAGTATCGGTCGA”: 2.99 log2 normalized intensity.
The same measure for “TCTTTGCCCTCTTGGTATCAGCTTTGAGACGCCTAGGGAGATTAGAGTATCGGTCGA”: 1.91 log2 normalized intensity; for “CTTTGACCCTGTTTTGTAAACTCCCTTTGAGCCTAGGGAGATTAGAGTATCGGTCGA”: 2.04 log2 normalized intensity; for “AAACCTCCCCCAAACCAAAGAGAAATGGTGGCCTAGGGAGATTAGAGTATCGGTCGA”: 3.41 log2 normalized intensity.
Take “AGGATGGGCCATGACCTTTACCCCCATTTGGCCTAGGGAGATTAGAGTATCGGTCGA”: the binding signal turned out to be 8.39 log2 normalized intensity.
“CTGTTTGACCAAAGCTACTCATCATGAACTGCCTAGGGAGATTAGAGTATCGGTCGA”: the binding signal worked out at 0.948 log2 normalized intensity.
The same measure for “CTCAACCTCCCCCTGGGGACAGGTGTTAATGCCTAGGGAGATTAGAGTATCGGTCGA”: 2.27 log2 normalized intensity; for “GAGATAAGTCACCTTATCAAGTCCGAACTCGCCTAGGGAGATTAGAGTATCGGTCGA”: 1.35 log2 normalized intensity.
Take “ACCTTTGTCCTCATTGAGCCCTCCCCTTGTGCCTAGGGAGATTAGAGTATCGGTCGA”: the binding signal turned out to be 4.38 log2 normalized intensity.
With “GCCAGGCAGGACAGTTTTGTGTGTTTAATGGCCTAGGGAGATTAGAGTATCGGTCGA” the figure was 0.878 log2 normalized intensity.
The same measure for “TCCAGATCAAGGATTTTTTCTTGGACTTTGGCCTAGGGAGATTAGAGTATCGGTCGA”: 5.67 log2 normalized intensity; for “TCTTCTTCTGGGGACTTCGGTCTTTTTTCTGCCTAGGGAGATTAGAGTATCGGTCGA”: 2.67 log2 normalized intensity.
“GTATGTTCTTAAGATAAGGACTGTTGGACCGCCTAGGGAGATTAGAGTATCGGTCGA”: the binding signal was 4.24 log2 normalized intensity.
“CATGACCTTTGGACTGTGACCCCACCTCTCGCCTAGGGAGATTAGAGTATCGGTCGA”: the binding signal was 7.69 log2 normalized intensity.
The same measure for “AGCAGATGGCCAGCCTTTGGACTTTGAACTGCCTAGGGAGATTAGAGTATCGGTCGA”: 11.2 log2 normalized intensity; for “TCCTCTTCCCTACCCCCTGGGAGTAACCTGGCCTAGGGAGATTAGAGTATCGGTCGA”: 3.13 log2 normalized intensity.
Regarding “TCAAATATTTGGATAATGTGCCCTTTGTACGCCTAGGGAGATTAGAGTATCGGTCGA”, the binding signal came to 7.39 log2 normalized intensity.
With “CCTTTGGACTGTCCTTTGCTAGATTCTTTCGCCTAGGGAGATTAGAGTATCGGTCGA” the figure was 2.13 log2 normalized intensity.
With “GACTGACCTTTGATCATTTGAGGGTGACACGCCTAGGGAGATTAGAGTATCGGTCGA” the figure was 6.1 log2 normalized intensity; with “CCCACCCCCACGCCCCCCAGCGGAAGTCCAGCCTAGGGAGATTAGAGTATCGGTCGA”, 6.82 log2 normalized intensity; with “CCTAGGTGCTGAAGATGCAACAGTGACCCAGCCTAGGGAGATTAGAGTATCGGTCGA”, 3.1 log2 normalized intensity.
For “TCAGATAGCTTTAGCCGGACTTTGTCCTTTGCCTAGGGAGATTAGAGTATCGGTCGA”, the binding signal came to 8.54 log2 normalized intensity.
As to “AAGGGAGAAAGACATGTTTCTAACTGCCCGGCCTAGGGAGATTAGAGTATCGGTCGA”, the binding signal was 0.0984 log2 normalized intensity.
Turning to “TTGCCCCTTTGACCCTCGGGCCTCCCTAGAGCCTAGGGAGATTAGAGTATCGGTCGA”, the binding signal was found to be 4.81 log2 normalized intensity.
“AGGCCCTCGGCATCATGCCCTTTGGCCCCCGCCTAGGGAGATTAGAGTATCGGTCGA”: the binding signal was 7.71 log2 normalized intensity.
On to “ATTGACATTTGGGGTCAGATAATTCTTTGCGCCTAGGGAGATTAGAGTATCGGTCGA”, for which the binding signal is 2.42 log2 normalized intensity.
With “AAGCTATTCACTTTTTGGCCTTTGGCTGTTGCCTAGGGAGATTAGAGTATCGGTCGA”, the binding signal came out at 3.01 log2 normalized intensity.
With “TTCCCCTCCCTTCCACCTTTGCCCTCCAAAGCCTAGGGAGATTAGAGTATCGGTCGA” the figure was 6.42 log2 normalized intensity; with “CACAGTGTTATTTGCTGAGGTGGGGGAGGTGCCTAGGGAGATTAGAGTATCGGTCGA”, 0.772 log2 normalized intensity; with “GAATGGCCAGAGTTCCTGTGCAAGCCCCTGGCCTAGGGAGATTAGAGTATCGGTCGA”, -0.986 log2 normalized intensity.
The same measure for “AGGAGATGTGGTGGACTTTAACGACCTTTGGCCTAGGGAGATTAGAGTATCGGTCGA”: 5.28 log2 normalized intensity; for “TCAGAGCTTGAAAAGTCTTTCTGCCAAAGTGCCTAGGGAGATTAGAGTATCGGTCGA”: 0.513 log2 normalized intensity.
In the case of “AAGCACATACTTCTTCCTGTTTGACCTTCGGCCTAGGGAGATTAGAGTATCGGTCGA”, the binding signal was 5.61 log2 normalized intensity.
Regarding “TCACAGTGCCTCTGCAAGTTGGCCTTACTAGCCTAGGGAGATTAGAGTATCGGTCGA”, the binding signal came to -0.0691 log2 normalized intensity.
With “TGGACATTGGCCCTTTGACCTTTAATCAAGGCCTAGGGAGATTAGAGTATCGGTCGA” the figure was 7.21 log2 normalized intensity; with “AAGACTTTGGACTTTGGACCTGAGGCTTTTGCCTAGGGAGATTAGAGTATCGGTCGA”, 10.3 log2 normalized intensity; with “CCATGGTAAGAACTACAGTTGACCTTTGAAGCCTAGGGAGATTAGAGTATCGGTCGA”, 8.15 log2 normalized intensity.
With “GGGAGGAGGGCAACCTTTGAACTGGGTCTTGCCTAGGGAGATTAGAGTATCGGTCGA” the figure was 4.84 log2 normalized intensity; with “ATCTCTAAGCTACTGAAAATGACCTTTGTTGCCTAGGGAGATTAGAGTATCGGTCGA”, 6.73 log2 normalized intensity; with “AAGTGCGTCCTGTGGCAAAGGTGAATGACCGCCTAGGGAGATTAGAGTATCGGTCGA”, 2.99 log2 normalized intensity.
With “CCCTTTGACCTCTGCTTCCTGCTACAGAGCGCCTAGGGAGATTAGAGTATCGGTCGA”, the binding signal was 2.76 log2 normalized intensity.
